Assay results as given in PubChem BioAssay AID1159580 (chemical genetic matrix, 2015).
About 2,000 (36%) of roughly 5,500 compounds were called active. Roughly 18% stayed inconclusive and do not appear here. Cut-off read from the data, not from the text of the source: active = normalized growth mostly below about 0.91 (no sharp cut-off); inconclusive = no clear call, values can overlap the other calls; inactive = mostly above about 0.92. The list shows a part of the results.

Test: chemical genetic growth profiling, strain panel (AID 1159580);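 note: tested at 20 µM; growth read once vehicle control cultures reached saturation at 30 °C; 1 = growth at the plate median or of vehicle wells; lower values mean less growth of the strain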
Details: S. cerevisiae deletion strains, growth OD
[1] = locus YAL013W, strain DEP1, stronger effect = lower value
[2] = locus YBR229C, strain ROT2, stronger effect = lower value
[3] = locus YDL101C, strain DUN1, stronger effect = lower value
[4] = locus YDR150W, strain NUM1, stronger effect = lower value
[5] = locus YEL061C, strain CIN8, stronger effect = lower value
[6] = locus YGR078C, strain PAC10, stronger effect = lower value
[7] = locus YHR030C, strain SLT2, stronger effect = lower value
[8] = locus YHR087W, strain rtc3, stronger effect = lower value
[9] = locus YJR043C, strain POL32, stronger effect = lower value
[10] = locus YJR075W, strain HOC1, stronger effect = lower value
[11] = locus YLR039C, strain RIC1, stronger effect = lower value
[12] = locus YLR058C, strain SHM2 (second series), stronger effect = lower value
[13] = locus YLR085C, strain ARP6, stronger effect = lower value
[14] = locus YLR262C, strain YPT6, stronger effect = lower value
[15] = locus YML094W, strain GIM5, stronger effect = lower value
[16] = locus YMR219W, strain ESC1, stronger effect = lower value
[17] = locus YMR263W, strain SAP30, stronger effect = lower value
[18] = locus YNL153C, strain GIM3, stronger effect = lower value
[19] = locus YNL298W, strain CLA4 (second series), stronger effect = lower value
[20] = locus YNL322C, strain KRE1, stronger effect = lower value
[21] = locus YNR030W, strain Alg12, stronger effect = lower value
[22] = locus YOL006C, strain TOP1, stronger effect = lower value
[23] = locus YPL055C, strain LGE1, stronger effect = lower value
[24] = locus YPL241C, strain CIN2, stronger effect = lower value
[25] = locus YPR135W, strain CTF4, stronger effect = lower value

Measured: normalized growth

O=[N+]([O-])c1ccc(Oc2cccc3cccnc23)cc1
active: [14] 0.799 | [18] 0.848 | [24] 0.854
inactive: [1] 1.01 | [2] 1 | [3] 0.942 | locus YDL134C, strain PPH21, stronger effect = lower value 0.993 | [4] 1 | [5] 0.98 | [6] 0.991 | [7] 0.736 | [8] 1 | [9] 0.98 | [10] 1.02 | [11] 0.805 | [12] 1 | [13] 0.959 | [15] 0.991 | [16] 0.993 | [17] 1 | locus YMR307W, strain GAS1, stronger effect = lower value 0.719 | [19] 0.892 | [20] 1 | [21] 0.994 | [22] 0.872 | [23] 0.919 | [25] 0.754

O=[N+]([O-])c1ccc(OCCCOc2ccc([N+](=O)[O-])cc2)cc1
inactive: [1] 1 | [2] 0.978 | [3] 0.98 | [4] 0.988 | [5] 0.979 | [6] 0.991 | locus YGR229C, strain SMI1, stronger effect = lower value 0.995 | [7] 0.91 | [8] 0.973 | [9] 1.01 | [10] 0.971 | locus YKL190W, strain CNB1, stronger effect = lower value 1 | [11] 0.966 | [12] 0.975 | [13] 0.993 | [14] 0.969 | [15] 0.934 | [16] 0.983 | [17] 1.01 | locus YNL128W, strain TEP1, stronger effect = lower value 0.996 | [18] 0.995 | [19] 0.961 | [20] 0.99 | [21] 0.979 | [22] 0.97 | [23] 1.02 | [24] 0.953 | [25] 0.932
